Records with an inconclusive call do not appear. The source made the active and inactive calls. Calls follow the shape of the dose curve; as a rule, active = well fitted cell-killing curve with a large enough effect; inconclusive = small, poorly fitted or top-dose-only effect, or effect the other way; inactive = no such curve, though single readings can be large or run the other way.
Potency is read from the fitted curve at half-maximal effect.

The nature of this test: Quantitative High-Throughput drug screen in 47 multiple myeloma cell lines against the NCATS MIPE library collection: OCIMY5_PLB cell viability assay (AID 1918988). Also: nearly all actives have a fitted effect of over 65% in size. The conditions noted are these: OCI-MY5 myeloma viability, ATP luminescence, 48 h; series mostly up to 45.8 µM; viability, % of control: at the top concentration. From the text:
PI: Beverly A. Mock Ph.D.
Laboratory of Cancer Biology and Genetics,
Center for Cancer Research, National Cancer Institute,
National Institute of Health, Bethesda, Maryland
Drug resistance and disease progression are common in multiple myeloma (MM) patients, underscoring the need for new therapeutic combinations. […] We hypothesized that effective combinations would reduce MYC expression and enhance p16 activity. […] These preclinical data identify potentially useful drug combinations for evaluation in drug-resistant MM and reveal potential mechanisms of combined drug sensitivity.
Described herein is the primary MIPE qHTS used to cherrypick compounds. Validated compounds were then further tested for potential synergistic activiy.
[1] Peat TJ, Gaikwad SM, Dubois W, Gyabaah-Kessie N, Zhang S, Gorjifard S, Phyo Z, Andres M, Hughitt VK, Simpson RM, Miller MA, Girvin AT, Taylor A, Williams D, D'Antonio N, Zhang Y, Rajagopalan A, Flietner E, Wilson K, Zhang X, Shinn P, Klumpp-Thomas C, McKnight C, Itkin Z, Chen L, Kazandijian D, Zhang J, Michalowski AM, Simmons JK, Keats J, Thomas CJ, Mock BA. Drug combinations identified by high-throughput screening promote cell cycle transition and upregulate Smad pathways in myeloma. Cancer Lett. 2023 Aug 1;568:216284. doi: 10.1016/j.canlet.2023.216284. Epub 2023 Jun 24. PMID: 37356470; PMCID: PMC10408729.
SEQUENCE No. (e.g., 1, 2, 3, etc.); […] (e.g., Cells, Incubation, Reagent, etc.); VALUE and DESCRIPTION.
1; Cells; 5 uL; white, solid bottom 1536-well Greiner assay plate.
2; Compounds; 23 nL; Kalypsis pin tool (Wako USA) equipped with a 1536-well pin head to transfer to the assay plates.
3; Incubation; 48 hours; 37C incubation.
4; Reagent;5uL; CellTiter Glo (Promega).
5; Detector; 425V; Luminescence; Viewlux PerkinElmer.
NOTES (numbers refer to Sequence numbers above)
1. The cell-based screening methods employed in this study were like those previously published. Briefly, the corresponding myeloma cell lines were screened in 1,536-well plates with 500 cells, 5-uL per well for inhibition of cell viability (assessed by measuring ATP levels with CellTiterGlo).
2. NCATS MIPE 4.0 library of approved and investigational drugs were added using the Kalypsis pin tool. Wells treated with DMSO only for 100% viability and media only for 0% viability were used as controls.
3. The assay plates were covered and incubated for 48 hours in a 37C, 5% CO2 incubator with controlled humidity.
4. After 48 hours, CellTilter-GloTM luminescent substrate mix (Promega) reagent was added to the assay plate and plates we incubated for 5 min at room temperature.
5. Signal was measured as median relative luminescence units on a ViewLux (PerkinElmer) multiplate reader.
[1] Heske CM, Davis MI, Baumgart JT, Wilson K, Gormally MV, Chen L, Zhang X, Ceribelli M, Duveau DY, Guha R, Ferrer M, Arnaldez FI, Ji J, Tran HL, Zhang Y, Mendoza A, Helman LJ, Thomas CJ. Matrix Screen Identifies Synergistic Combination of PARP Inhibitors and Nicotinamide Phosphoribosyltransferase (NAMPT) Inhibitors in Ewing Sarcoma. Clin Cancer Res. 2017 Dec 1;23(23):7301-7311. doi: 10.1158/1078-0432.CCR-17-1121. Epub 2017 Sep 12. PMID: 28899971; PMCID: PMC6636827.
Consider `N=c1c2c(-c3ccccc3)c(-c3ccccc3)n(Cc3ccccc3)c2ncn1C1CCC(O)CC1` (stereo not given), for which the Potency is 11.8 µM (active).

In the case of `O=C(Oc1ccc([N+](=O)[O-])cc1)N1CCN(Cc2cccc(Oc3ccccc3)c2)CC1`, the “viability, % of control” value is 126% (inactive).

Regarding `CC(=Cc1csc(C)n1)[C@@H]1C[C@H]2O[C@@H]2CCC[C@H](C)[C@@H](O)[C@@H](C)C(=O)C(C)(C)[C@@H](O)CC(=O)O1`, the “viability, % of control” value is 48.5% (inactive).

On to `CC=C(C)C(=O)O[C@H]1C(C)=C2[C@@H]3OC(=O)[C@@](C)(O)[C@@]3(O)[C@@H](OC(=O)CCC)C[C@](C)(OC(C)=O)[C@@H]2[C@@H]1OC(=O)CCCCCCC`, for which the Potency was 0.0105 µM (active).

With `COC1=C[C@@H]2[C@@H]3Cc4ccc(OC)c(O)c4[C@]2(CCN3C)CC1=O`, the Potency was 1.66 µM (active).

Consider `C[C@]12CC[C@H]3[C@@H](CCC4=CC(=O)CC[C@@]43C)[C@H]1CC[C@H]2OC(=O)CCC1CCCC1`, for which the Potency was 20.9 µM (active).

Turning to `O=c1[nH]c2ccccc2n1C1CCN(Cc2ccc(-c3[nH]c4cc5ncnc5cc4nc3-c3ccccc3)cc2)CC1`, the Potency was 16.6 µM (active).

On to `COC[C@H]1OC(=O)c2coc3c2[C@@]1(C)C1=C(C3=O)[C@@H]2CC[C@H](O)[C@@]2(C)C[C@@H]1OC(C)=O`, for which the Potency is 10.5 µM (active).

In the case of `Cc1[nH]nc2ccc(-c3cncc(OC[C@@H](N)Cc4c[nH]c5ccccc45)c3)cc12`, the Potency was 0.833 µM (active).

Take `O=S(=O)(CC1CS1)c1ccc(Oc2ccccc2)cc1` (stereo not given): the Potency was 20.9 µM (active).

Consider `CCNC(=O)CC1N=C(c2ccc(Cl)cc2)c2cc(OC)ccc2-n2c(C)nnc21` (stereo not given), for which the Potency is 6.62 µM (active).

On to `COc1ccc2c(c1)[C@]13CCCCC1C(C2)N(C)CC3` (stereo not given in full), for which the “viability, % of control” value is 126% (inactive).

`Cc1c(C(=O)Nc2cccc(C(F)(F)F)c2)cc(-c2ccccc2)n1CCCN1CCOCC1`: the Potency is 16.6 µM (active).

In the case of `CN[C@@H]1Cc2cccc3[nH]c(=O)n(c23)C1`, the Potency is 20.9 µM (active).

`CCNC(=O)C[C@@H]1N=C(c2ccc(Cl)cc2)c2cc(OC)ccc2-n2c(C)nnc21`: the Potency is 0.209 µM (active).

Take `Cc1ccccc1-n1c(Cn2ncc3c(N)ncnc32)nc2cccc(C)c2c1=O`: the Potency was 4.18 µM (active).

As to `COc1ccc2c(c[n+](C)c3c4cc5c(cc4ccc23)OCO5)c1OC`, the Potency is 2.09 µM (active).

With `CCCCCC[C@H]1C(=O)O[C@H](C)[C@H](NC(=O)c2cccc(NC=O)c2O)C(=O)O[C@@H](C)[C@@H]1OC(=O)CC(C)C`, the Potency is 0.0662 µM (active).

On to `CC1=NN=C(c2ccc(N)cc2)c2cc3c(cc2C1)OCO3`, for which the Potency was 18.7 µM (active).

As for `CCc1c(C(=O)C(N)=O)c2c(OCC(=O)O)cccc2n1Cc1ccccc1`, the “viability, % of control” value is 168% (inactive).

For the compound `CC[C@@]1(O)C(=O)OCc2c1cc1n(c2=O)Cc2cc3ccccc3nc2-1`, the Potency was 0.166 µM (active).

As for `CCCN1CCO[C@@H]2c3cc(O)ccc3OC[C@@H]21`, the Potency is 18.7 µM (active).

As to `C[C@]12Cc3cn[nH]c3C[C@@H]1CC[C@@H]1[C@H]2CC[C@@]2(C)[C@H]1CC[C@]2(C)O`, the Potency is 13.2 µM (active).

`c1ccc2c(CN3CCNCC3)cccc2c1`: the “viability, % of control” value was 128% (inactive).

`O=C(O)CNC(=O)c1c(O)c2ccccc2n(Cc2ccccc2)c1=O`: the “viability, % of control” value was 153% (inactive).

As for `C[C@@H]1CC[C@@]2(OC1)O[C@H]1C[C@H]3[C@@H]4CC=C5C[C@@H](O[C@@H]6O[C@H](CO)[C@@H](O[C@@H]7O[C@@H](C)[C@H](O)[C@@H](O)[C@@H]7O)[C@H](O)[C@@H]6O[C@@H]6O[C@@H](C)[C@H](O)[C@@H](O)[C@@H]6O)CC[C@]5(C)[C@@H]4CC[C@]3(C)[C@@H]1[C@H]2C`, the Potency was 1.66 µM (active).

Take `O=c1[nH]c2ccc(Cl)cc2c(N[C@@H]2CN3CCC2CC3)c1-c1nc2ccccc2[nH]1`: the Potency is 0.0833 µM (active).

Regarding `C1=C2CCCN[C@H]2[C@@H]2C[C@H]1[C@@H]1CCCCN1C2`, the “viability, % of control” value is 168% (inactive).

`CCN1CCN(C(=O)Cc2ccc(Nc3ncc(F)c(Nc4ccc(C(=O)Nc5ccccc5Cl)cc4)n3)cc2)CC1`: the Potency was 2.64 µM (active).

In the case of `CC(N[C@H]1C[C@H]1c1ccccc1)c1ccc2c(c1)OCCO2` (stereo not given in full), the Potency is 2.96 µM (active).

On to `CN1CCN(c2ccc([N+](=O)[O-])c3no[n+]([O-])c23)CC1`, for which the Potency is 16.6 µM (active).

As to `CCOC(=O)Nc1ccc(NCc2ccc(F)cc2)cc1N`, the “viability, % of control” value was 134% (inactive).

Consider `O=C1C=CC[C@@H]2[C@H]3CCCN4CCC[C@@H](CN12)[C@@H]34`, for which the Potency was 2.96 µM (active).

On to `CCN1C[C@]2(OC(=O)c3ccccc3NC(C)=O)CC[C@H](OC)[C@@]34[C@H]5CC6[C@@H](OC)C[C@](O)(C(C[C@@H]23)[C@@H]14)[C@@]5(O)[C@@H]6OC`, for which the “viability, % of control” value is 165% (inactive).

`O=[N+]([O-])c1ncc[nH]1`: the Potency is 29.6 µM (active).

As to `CSCC[C@@H](NC(=O)[C@@H](Cc1ccccc1)NC(=O)CNC(=O)CNC(=O)[C@@H](N)Cc1ccc(O)cc1)C(=O)O`, the “viability, % of control” value is 161% (inactive).

Turning to `CC(C)(O)C=CC(=O)[C@](C)(O)[C@H]1[C@H](O)C[C@]2(C)[C@@H]3CC=C4[C@@H](C=C(O)C(=O)C4(C)C)[C@]3(C)C(=O)C[C@@]12C`, the Potency was 0.0469 µM (active).

Take `CC(C)[C@]12O[C@@H]1[C@@H]1O[C@]13[C@]1(O[C@H]1C[C@@H]1C4=C(CC[C@@]13C)C(=O)OC4)[C@H]2O`: the “viability, % of control” value was 3.94% (inactive).

As to `CC[C@@H]1[C@@H](C)O[C@@](O)([C@@H](C)[C@H](O)[C@H](C)[C@H]2OC(=O)C=CC=C[C@@H](C)[C@@H]([C@@H](C)[C@@H](O)[C@H](C)[C@@]3(O)C[C@H](O[C@H]4C[C@H](O)[C@H](O)[C@H](C)O4)[C@H](CC)[C@@H](C)O3)OC(=O)C=CC=C[C@@H]2C)C[C@H]1O[C@H]1C[C@H](O)[C@H](O)[C@H](C)O1`, the Potency was 0.372 µM (active).

Consider `CC(C)(C)[C@]1(O)C[C@@H]2OC(=O)C[C@@]23C(=O)O[C@@H]2OC(=O)[C@H](O)C213` (stereo not given in full), for which the “viability, % of control” value was 164% (inactive).

Values taken from PubChem BioAssay (NCATS).
